Results reported in the supplement of paper PMC7866885, “A novel bicyclic 2,4-diaminopyrimidine inhibitor of Streptococcus suis dihydrofolate reductase” (PeerJ, 2021).
± gives the standard deviation.

Each compound was assayed on Streptococcus suis HE06 (assay: percent growth relative to DMSO control; higher = less growth inhibition). Settings: 10 µM; incubation time 18 h.
Protocol: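 CLSI broth microdilution: 5x10^4 CFU of Streptococcus suis (strain P1/7 or HE06) incubated with 10 µM Pathogen Box compound in cation-adjusted Mueller Hinton broth, 37 °C, 5% CO2, 18 h. Growth read as OD600 and expressed as percent of the DMSO-treated control (100%); mean ± SD of three independent experiments.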

Compound | percent growth [%]
CC(C)C(C(=O)Nc1ccc(S(=O)(=O)N(C)C)cc1)c1ccc(Cl)cc1 (centres undefined) | 110 ± 24
COc1ccc(C2(C(=O)Nc3ccc(Br)cc3)CCCC2)cc1 | 120 ± 25
FC(F)(F)c1cnc(Sc2nnc(-c3ccncc3)o2)c(Cl)c1 | 94.8 ± 27
COC(=O)c1cccc2oc(-c3cccc(OC)c3NC(=O)c3cc(-c4ccccc4)on3)nc12 | 102 ± 25
O=C(Nc1ccc2c(c1)B(O)OC2)c1ccccc1C(F)(F)F | 88.2 ± 15
O=C(NC1CCN(c2ccnc3ccccc23)C1)c1cccc(C(F)(F)F)c1 (centres undefined) | 106 ± 30
CCOc1ccccc1NC(C)C(=O)Nc1cc(C(F)(F)F)ccc1N1CCOCC1 (centres undefined) | 115 ± 20
O=C(COc1cccc(F)c1)Nc1nc(-c2ccccn2)cs1 | -0.0745 ± 0.086
Cc1nc(-c2ccccn2)nc(N(C)CCc2ccccc2)c1Cl | 9.53 ± 8.4
O=C(NCc1ccoc1)N1CCN(Cc2ccc3c(c2)OCO3)CC1 | 94 ± 5.7
COc1ccccc1C(C)NCC(=O)Nc1cc(C(F)(F)F)ccc1Cl (centres undefined) | 86.8 ± 5.4
COc1cc(NC(=O)Cc2nn(C)c(=O)c3ccccc23)ccc1Cl | 82.8 ± 6.6
O=C(Nc1ccccc1-c1nc2c(C(=O)O)cccc2o1)c1ccccc1 | 68.4 ± 14
COc1ccc(N(CCc2cccc(C)n2)C(=O)C2CCCCC2)cc1 | 115 ± 37
O=C(NC1CC1)c1ccc(N2CCOc3ccc(Cl)cc32)s1 | 73.8 ± 20
CC(C)n1ncc2c(C(=O)NCC(c3cccs3)N3CCOCC3)cc(-c3ccccc3)nc21 (centres undefined) | 89.9 ± 4.6
O=C(c1ccc(NCCO)cc1)C1C[C@H]1c1ccc(Cl)cc1 (some centres undefined) | 147 ± 53
Nc1nccc2ccc(Oc3ccncc3)cc12 | 97.4 ± 7
CC(C)(CN)c1nc(-c2ccc(Cl)c(O)c2)c(-c2ccnc(N)n2)[nH]1 | 90.9 ± 6.5
NC(=O)c1cc(-c2ccsc2)ccc1OCCOc1ccccc1 | 118 ± 40

Compound | percent growth [%]
Nc1nc(N)c2c3c(sc2n1)CN(Cc1ccccc1)CC3 | 94.5 ± 3.1
CCc1ccccc1-n1c(C)cn2c3c(=O)n(C(C(=O)OC)C(C)C)c(=O)n(C)c3nc12 (centres undefined) | 109 ± 4.8
CCNC(=O)C(C)Nc1nc(-c2cccnc2)nc2sc(C)c(C)c12 (centres undefined) | 101 ± 8.4
CO[C@H]1/C=C/O[C@@]2(C)Oc3c(C)c(O)c4c(O)c(/c(=C/NN5CCN(C)CC5)c(O)c4c3C2=O)=N\C(=O)/C(C)=C\C=C/[C@H](C)[C@H](O)[C@@H](C)[C@@H](O)[C@@H](C)[C@H](OC(C)=O)[C@@H]1C | 4.41 ± 2.2
CNC(=O)c1cc(S(=O)(=O)N2CCN(c3ccccn3)CC2)cs1 | 79.7 ± 12
CN1CCN(c2nccc3nc(-c4ccc(F)c(F)c4)[nH]c23)CC1 | 82.2 ± 21
c1coc(CNc2nc(N3CCCCC3)nc3ccccc23)c1 | 78 ± 7.8
O=C(C1CCN(c2cc(-n3cccc3)ncn2)CC1)N1CCc2ccccc2C1 | 106 ± 15
CC[C@@H]([C@H](C)O)n1ncn(-c2ccc(N3CCN(c4ccc(OC[C@@H]5CO[C@@](Cn6cncn6)(c6ccc(F)cc6F)C5)cc4)CC3)cc2)c1=O | 76.2 ± 4.8
COc1ccc(-c2cc(NC(=O)c3ccc(F)cc3Cl)ccc2OC)cc1 | 89.4 ± 3.4
O=C1Nc2ccc(Br)cc2C12NCCc1c2[nH]c2ccccc12 (centres undefined) | 94.7 ± 15
COc1ccc(-c2nc(-c3cccc(NC(=O)Cc4ccc(F)cc4)c3)no2)cc1OC | 83 ± 3.5
COc1cc(OC)cc(C(=O)NCC2Cc3cc(Cl)cc(-c4ccncc4)c3O2)c1 (centres undefined) | 90 ± 28
CNC(=O)C1Cc2ccccc2N1C(=O)Cc1ccc(F)cc1 (centres undefined) | 96.6 ± 1.8
Cc1ncc(-c2ccnc(Nc3ccc(S(C)(=O)=O)cc3)n2)n1C(C)C | 89.7 ± 4.3
CNCCC(Oc1ccc(C(F)(F)F)cc1)c1ccccc1 (centres undefined) | 104 ± 4
Cc1ccc(-c2cc(C(=O)Nc3cccnc3)c3cc(Br)ccc3n2)cc1 | 99.1 ± 11
CC(=O)Oc1ccccc1C(=O)Nc1ncc([N+](=O)[O-])s1 | 42.5 ± 18
CC1CCCCN1C(=O)NCCc1coc(-c2ccc(F)cc2)n1 (centres undefined) | 79.5 ± 6.9
